# Data taken from PubChem BioAssay (EPA / NIEHS).
# Inconclusive results are not listed. The source made the active and inactive calls. The calls were made as follows: active = hit-call score of the fitted dose curve at least 0.9, where 1 is the maximum; inconclusive = response in the unintended direction; inactive = score below 0.9.
# Experiments:
# [1] = molecular target: Cellular tumor antigen p53 (Homo sapiens) (UniProt P04637); assay: TOX21_p53_BLA_p4_ratio: Tox21 HCT-116 p53 Agonism Beta-lactamase Assay, Ratio, Phase 4 (AID 2283601)
# Cellular tumor antigen p53 (Homo sapiens), sequence (P04637 whole entry, looked up): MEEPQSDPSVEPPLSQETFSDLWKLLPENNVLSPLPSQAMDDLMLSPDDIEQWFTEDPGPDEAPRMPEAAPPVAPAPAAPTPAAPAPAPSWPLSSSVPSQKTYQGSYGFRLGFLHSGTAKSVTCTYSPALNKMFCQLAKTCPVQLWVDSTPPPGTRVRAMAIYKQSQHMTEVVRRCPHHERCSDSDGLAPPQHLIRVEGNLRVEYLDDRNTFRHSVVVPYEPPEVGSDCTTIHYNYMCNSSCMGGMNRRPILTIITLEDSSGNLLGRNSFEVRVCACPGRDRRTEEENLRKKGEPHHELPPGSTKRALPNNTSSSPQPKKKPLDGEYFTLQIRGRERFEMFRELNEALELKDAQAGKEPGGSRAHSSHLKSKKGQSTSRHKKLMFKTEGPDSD
# Summary of the method: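 HCT-116 p53 beta-lactamase reporter cells (4000/well) preincubated 5 h, then compound (217-fold dilution of DMSO stock) for 16 h at 37C. CCF4-AM substrate added 2 h at room temperature; 460/530 nm emission ratio fitted upward versus DMSO.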
# [2] = Tanguay_ZF_120hpf_MORT_legacy: (Legacy) Oregon State University Tanguay Lab 120 Hour Post-fertilization zebrafish Assay for Mortality (AID 2283633)
# Summary of the method: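 Mortality endpoint from a multiplexed whole-embryo zebrafish screen. Dechorionated wild-type embryos received compound at 6 hpf and remained under static exposure at 28C until 120 hpf, with death noted as a present/absent call.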
# [3] = Tanguay_ZF_120hpf_YSE_legacy: (Legacy) Oregon State University Tanguay Lab 120 Hour Post-fertilization zebrafish Assay for Yolk Sac Edema (AID 2283634);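 as to AC50: actives raise the incidence of yolk sac edema above the DMSO baseline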
# Summary of the method: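 Readout: presence or absence of yolk sac edema at 120 hpf, fitted upward against DMSO controls. Exposure ran statically from 6 hpf in dechorionated embryos kept at 28C.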
# [4] = Tanguay_ZF_120hpf_SNOU_legacy: (Legacy) Oregon State University Tanguay Lab 120 Hour Post-fertilization zebrafish Assay for Snout Malformation (AID 2283637)
# Summary of the method: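 Dechorionated tropical 5D wild-type zebrafish embryos exposed statically from 6 to 120 hpf at 28C, one per well, in 0.64% DMSO. Snout malformation scored as present/absent by brightfield at 120 hpf; dead embryos not scored.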
# [5] = Tanguay_ZF_120hpf_JAW_legacy: (Legacy) Oregon State University Tanguay Lab 120 Hour Post-fertilization zebrafish Assay for Jaw Malformation (AID 2283638);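 as to AC50: active means more embryos with jaw malformation than DMSO controls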
# Summary of the method: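 Static waterborne exposure of dechorionated wild-type (Tropical 5D) zebrafish from 6 to 120 hpf at 28C, 0.64% DMSO vehicle; 5uM trimethyltin chloride served as positive control. Jaw morphology recorded as binary at 120 hpf.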
# [6] = Tanguay_ZF_120hpf_OTIC_legacy: (Legacy) Oregon State University Tanguay Lab 120 Hour Post-fertilization zebrafish Assay for Otic Vesicle Malformation (AID 2283639)
# Summary of the method: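 Otic vesicle malformation is read as a yes/no morphology call at 120 hpf. Exposure is static at 28C with 0.64% (vol/vol) DMSO; embryos that die are excluded from non-mortality endpoints.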
# [7] = Tanguay_ZF_120hpf_PE_legacy: (Legacy) Oregon State University Tanguay Lab 120 Hour Post-fertilization zebrafish Assay for Pericardial Edema (AID 2283640);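 as to AC50: potency for increased incidence of pericardial edema versus DMSO baseline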
# Summary of the method: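 Read-out is the presence or absence of pericardial edema at 120 hpf under brightfield, with gain of signal fitted against DMSO controls. Larvae (5D wild-type) were statically exposed at 28C with 0.64% final DMSO.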
# [8] = Tanguay_ZF_120hpf_BRAI_legacy: (Legacy) Oregon State University Tanguay Lab 120 Hour Post-fertilization zebrafish Assay for Brain Malformation (AID 2283641)
# Summary of the method: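 Brain malformation in Tropical 5D zebrafish was recorded as a binary endpoint after static compound exposure from early development to 120 hpf at 28C. Activity was analysed against DMSO as negative control.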
# [9] = Tanguay_ZF_120hpf_AXIS_legacy: (Legacy) Oregon State University Tanguay Lab 120 Hour Post-fertilization zebrafish Assay for Body Axis Malformation (AID 2283635)
# Summary of the method: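 Static 6–120 hpf chemical exposure of dechorionated wild-type 5D zebrafish, one per well at 28C; morphology endpoint scored binary at 120 hpf relative to DMSO control.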
# [10] = Tanguay_ZF_120hpf_EYE_legacy: (Legacy) Oregon State University Tanguay Lab 120 Hour Post-fertilization zebrafish Assay for Eye Malformation (AID 2283636);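 also: binary presence or absence of eye malformation scored by brightfield in 120 hpf larvae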
# Summary of the method: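 Dechorionated Tropical 5D zebrafish embryos, one per well from 6 hpf, static exposure to 120 hpf at 28C, 0.64% DMSO. Eye malformation scored present/absent by brightfield; dead embryos not scored.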
structure (smiles),measurement,setting,value
COc1cc(OC)nc(NC(=O)NS(=O)(=O)c2ncccc2OCC(F)(F)F)n1,outcome,[1],inactive
same,outcome,[2],inactive
same,outcome,[3],inactive
same,outcome,[4],inactive
same,outcome,[5],inactive
same,outcome,[6],inactive
same,outcome,[7],inactive
same,outcome,[8],inactive
CC(C)Oc1cccc(NC(=O)c2ccccc2C(F)(F)F)c1,outcome,[1],inactive
same,outcome,[2],inactive
same,AC50,[3],48.7 µM (active)
same,outcome,[9],inactive
same,AC50,[4],50.4 µM (active)
same,AC50,[5],40.4 µM (active)
same,outcome,[6],inactive
same,AC50,[7],48.1 µM (active)
same,AC50,[8],38.3 µM (active)
CC1(C)C(C(=O)OC(C#N)c2cccc(Oc3ccccc3)c2)C1(C)C (stereo not drawn),outcome,[1],inactive
same,outcome,[2],inactive
same,outcome,[3],inactive
same,outcome,[10],inactive
same,outcome,[4],inactive
same,outcome,[5],inactive
same,outcome,[6],inactive
same,outcome,[7],inactive
same,outcome,[8],inactive
CC(C)=CC1C(C(=O)OCc2coc(Cc3ccccc3)c2)C1(C)C (stereo not drawn),outcome,[2],inactive
same,outcome,[3],inactive
same,outcome,[9],inactive
same,outcome,[10],inactive
same,outcome,[4],inactive
same,outcome,[5],inactive
same,outcome,[6],inactive
same,outcome,[7],inactive
same,outcome,[8],inactive
CNC(=O)N(C)c1nnc(C(C)(C)C)s1,outcome,[1],inactive
same,outcome,[2],inactive
same,outcome,[10],inactive
same,outcome,[4],inactive
same,outcome,[5],inactive
same,outcome,[6],inactive
same,outcome,[7],inactive
same,outcome,[8],inactive
CCCC(=NOCC)C1=C(O)CC(CC(C)SCC)CC1=O (stereo not drawn),outcome,[2],inactive
same,outcome,[3],inactive
same,outcome,[9],inactive
same,outcome,[10],inactive
same,outcome,[4],inactive
same,outcome,[5],inactive
same,outcome,[6],inactive
same,outcome,[7],inactive
same,outcome,[8],inactive
OC(c1ccc(Cl)cc1)(c1ccc(Cl)cc1)C(Cl)(Cl)Cl,outcome,[1],inactive
same,outcome,[2],inactive
same,outcome,[4],inactive
same,outcome,[5],inactive
same,outcome,[6],inactive
same,outcome,[7],inactive
same,outcome,[8],inactive
CN=C=S,outcome,[1],inactive
same,outcome,[2],inactive
same,outcome,[3],inactive
same,outcome,[6],inactive
same,outcome,[7],inactive
same,outcome,[8],inactive
CCCN(CC)CC1COC2(CCC(C(C)(C)C)CC2)O1 (stereo not drawn),outcome,[2],inactive
same,outcome,[3],inactive
same,outcome,[4],inactive
same,outcome,[5],inactive
same,outcome,[6],inactive
same,outcome,[7],inactive
same,outcome,[8],inactive
C=CCOC(=O)C(C)(C)OC(=O)c1cc(-n2c(=O)cc(C(F)(F)F)n(C)c2=O)ccc1Cl,outcome,[1],inactive
same,outcome,[2],inactive
same,outcome,[3],inactive
same,outcome,[4],inactive
same,outcome,[5],inactive
same,outcome,[7],inactive
same,outcome,[8],inactive
CC(C)N1C(=O)c2ccccc2NS1(=O)=O,outcome,[1],inactive
same,outcome,[2],inactive
same,outcome,[10],inactive
same,outcome,[4],inactive
same,outcome,[5],inactive
same,outcome,[6],inactive
same,outcome,[7],inactive
same,outcome,[8],inactive
CCC(C)n1c(=O)[nH]c(C)c(Br)c1=O (stereo not drawn),outcome,[2],inactive
same,outcome,[3],inactive
same,outcome,[10],inactive
same,outcome,[4],inactive
same,outcome,[6],inactive
same,outcome,[7],inactive
same,outcome,[8],inactive
CCN(CC)c1nc(C)cc(OP(=S)(OC)OC)n1,outcome,[1],inactive
same,outcome,[2],inactive
same,outcome,[3],inactive
same,outcome,[4],inactive
same,outcome,[5],inactive
same,outcome,[6],inactive
same,outcome,[7],inactive
same,outcome,[8],inactive
Cc1nc(N(C)C)nc(OC(=O)N(C)C)c1C,outcome,[2],inactive
same,outcome,[3],inactive
same,outcome,[4],inactive
same,outcome,[5],inactive
same,outcome,[6],inactive
same,outcome,[7],inactive
COC(=O)N(C(=O)N1CO[C@@]2(C(=O)OC)Cc3cc(Cl)ccc3C2=N1)c1ccc(OC(F)(F)F)cc1,AC50,[1],37.6 µM (active)
same,outcome,[2],inactive
same,outcome,[3],inactive
same,outcome,[4],inactive
same,outcome,[5],inactive
same,outcome,[6],inactive
same,outcome,[7],inactive
same,outcome,[8],inactive
CCCCC(C#N)(Cn1cncn1)c1ccc(Cl)cc1 (stereo not drawn),outcome,[1],inactive
same,outcome,[2],inactive
same,AC50,[3],37.7 µM (active)
same,AC50,[4],48.6 µM (active)
same,AC50,[5],48 µM (active)
same,outcome,[6],inactive
same,AC50,[7],46.8 µM (active)
same,outcome,[8],inactive
Nc1cnn(-c2ccccc2)c(=O)c1Cl,outcome,[1],inactive
same,outcome,[2],inactive
same,outcome,[3],inactive
same,outcome,[4],inactive
same,outcome,[5],inactive
same,outcome,[6],inactive
same,outcome,[7],inactive
same,outcome,[8],inactive
COCc1cnc(C2=NC(C)(C(C)C)C(=O)N2)c(C(=O)O)c1 (stereo not drawn),outcome,[2],inactive
same,outcome,[3],inactive
same,outcome,[4],inactive
same,outcome,[5],inactive
same,outcome,[7],inactive
same,outcome,[8],inactive
